Calls of active or inactive are those of the source.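 How the source made its calls: active means relative FRET score above 0.01, or acceptor fluorescence over 30% below the sample-well median; inactive means the rest.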
Target: Protein Rev (Human immunodeficiency virus type 1 group M subtype B (isolate WMJ22)) (UniProt P05866)
Experiment: disruptors of Rev peptide-RRE RNA complex – biochemical, FRET, acceptor and relative FRET calls, confirmation (AID 837);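 further: relative FRET combines rise in Cy5 acceptor with fall in fluorescein donor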
Conditions: Fl-Rev peptide / Cy5-RRE RNA FRET, 1536-well; at 8 µM

Chain of Protein Rev (Human immunodeficiency virus type 1 group M subtype B (isolate WMJ22)) (P05866 whole entry, looked up): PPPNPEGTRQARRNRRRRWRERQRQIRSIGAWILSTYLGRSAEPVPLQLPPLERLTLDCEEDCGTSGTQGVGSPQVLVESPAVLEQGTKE

SMILES	outcome
c1ccc(CSc2ncnc3c2cnn3Cc2ccccc2)cc1	inactive
CC(C)c1ccc(CNCc2ccccc2)cc1	inactive
Nc1nc(Nc2ccc(Cl)cc2)nc2ccccc12	active
OC(COCCC12CC3CC(CC(C3)C1)C2)CN1CCCCC1 (stereo not given)	inactive
Cc1occc1C(=O)Nc1sc2c(c1C(N)=O)CCC(C(C)(C)C)C2 (stereo not given)	inactive
NCCCC(=O)N1c2ccccc2Sc2ccccc21	active
Nc1nc(Nc2ccccc2)nc2ccccc12	inactive
Cc1cccc(NC2=NC3(CCCCC3)N=C(N)N2)c1C	inactive
Cc1ccc(C(=O)NNC(=O)CSc2nnc3c(n2)[nH]c2ccc(F)cc23)cc1	active; quenches the donor
Cc1nc(Nc2ccc(F)cc2)[nH]c(=O)c1CCC(C)C	inactive
Cc1nc(Nc2ccncc2)c2oc3ccccc3c2n1	active
CN(C)CC(O)COc1ccc(-c2ccc(C#N)cc2)cc1 (stereo not given)	active
CCOC(=O)Cn1c(=N)n(CCOc2ccc(OC)cc2)c2ccccc21	inactive
CCOc1cc(CNCCCN2CCOCC2)ccc1OCC(=O)Nc1cccc2ccccc12	inactive
Nc1[nH]c(=S)[nH]c(=O)c1-c1ccccc1	inactive
Nc1nc(CN2CCCCCC2)nc(Nc2ccc(F)cc2)n1	inactive
CCOC(=O)Cn1c(=N)n(Cc2ccccc2)c2ccccc21	inactive
CN1CCN(Cc2cccc(Oc3ccc(Cl)cc3)c2)CC1	inactive
C1=C2C[N+]3(CCCC3)CC2Cc2ccc3ccccc3c21 (stereo not given)	inactive
CCCn1c(=N)c(C(=O)NCc2ccc3c(c2)OCO3)cc2c(=O)n3cccc(C)c3nc21	inactive

SMILES	outcome
Cc1c(Cl)cccc1Nc1nc(N)nc(CN2CCCCCC2)n1	inactive
CC1=NN(c2ccccc2)C(=O)C1N=Nc1ccc(N)cc1 (stereo not given)	active; fluoresces like the acceptor
COc1ccc(/C=C/c2cc(-c3ccc(C)cc3)o[n+]2C)cc1	active
Cc1ccc(C2C3=C(NCCN=C3c3ccccc3)C(=O)N2c2ccccc2)cc1 (stereo not given)	inactive
CCOc1ccc(C(O)Cn2c(=N)n(CCN3CCCCC3)c3ccccc32)cc1 (stereo not given)	inactive
C=CCn1cc(-c2ccccc2)cc(C#N)c1=O	inactive
CC(C)CN=c1cc(-c2ccccc2)oc2ccc(Cl)cc12	active
C=CCNCCCCOc1c(Cl)cc(C)cc1Br	inactive
OCCN=c1cc(-c2ccccc2)oc2ccc(Cl)cc12	inactive
CCOC(=O)CSc1ccc(S(=O)(=O)N(C)C2CCCCC2)cc1[N+](=O)[O-]	inactive
N=c1c2c(n(Cc3ccc(F)cc3)c3c1CCC3)CCC2	inactive
CCC(C)(C)c1ccc(OCCN2C(=O)NC(C)(C)C2=O)cc1	inactive
CC(C)(C)CC(C)(C)NCC(O)COc1c(F)cc(Br)cc1F (stereo not given)	inactive
COc1ccc(Nc2nc(N)nc(CN(C)C3CCCCC3)n2)cc1	active
COc1cccc(Nc2nc(N)nc(-c3oc4ccccc4c3C)n2)c1	active
N=c1n(CCO)c2ccccc2n1CCOc1ccccc1	inactive
CC(Nc1nc(N2CCCCC2)nc2ccccc12)c1ccccc1 (stereo not given)	inactive
O=C(Nc1nccs1)c1ccc(-c2ccccc2Cl)o1	inactive
CCCCN1C(=O)Cc2c1nc(N)c1c(N)nc(N(CCC)CCC)c(C#N)c21	inactive
COc1ccc(CCn2c(=N)c(C(=O)NCc3ccco3)cc3c(=O)n4cccc(C)c4nc32)cc1	inactive

— PubChem BioAssay AID837 (The Scripps Research Institute Molecular Screening Center, 2007)
